Assay outcomes (PubChem)
An excerpt weighted towards active compounds, which were near 18% of everything screened.
IL-1B inflam inh – blocks inflammasome-driven IL-1 beta release. THP-1 LPS/ATP IL-1B secretion, AlphaLISA, 16 h; hits give low values. hit rate 4.7% among 360,000. activity change, % at 57.5 µM; in the data active = activity change below about -50%; inconclusive = mostly about -30% to -49%
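THP-1 cells pretreated 1 hr with compounds (up to 57.5 uM final), then stimulated with LPS (250 ng/mL final) plus ATP (1.25 mM final); secreted IL-1B measured by AlphaLISA after 16 hr, decreased signal indicating inhibition.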
TDP1 cell noCPT – qHTS for Inhibitors of human tyrosyl-DNA phosphodiesterase 1 (TDP1): qHTS in cells in absence of CPT; DT40 Tdp1-/- hTDP1 cells, no CPT, ATP luminescence, 48 h; Potency, µM (top dose mostly 46.2 µM), actives largely listed as inhibitors; hit rate 15% among 420,000; note: nearly all actives have a fitted effect of over 55% in size
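DT40 Tdp1-/-;hTDP1 cells, no CPT (DMSO vehicle only), 400 cells/well; compounds pin-transferred; ≥48 hr, 37 °C; CellTiter-Glo 30 min RT dark, luminescence read.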
LDHA inh – blocks human lactate dehydrogenase A | purified LDHA, NADH/diaphorase-resazurin fluorescence; hits give low values | P00338 | activity change, % (values are at about 110 or 230 µM) | hit rate 0.15% among 480,000; in the data active = activity change below about -30%; inconclusive = mostly about -25% to -30%
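Remaining NADH was detected by diaphorase (0.133 mg/mL) converting 37 µM resazurin to fluorescent resorufin, read at 0 and 20 minutes. The preceding 5-minute room-temperature reaction used 2 nM LDHA, 0.2 mM sodium pyruvate and 0.06 mM NADH at pH 7.4.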
RORgamma inh – blocks mouse ROR gamma transcriptional activity | Potency, µM (titrated, usually from 53.6 µM), actives largely listed as inhibitors | Drosophila S2 Gal4-RORgamma UAS-luciferase reporter, 20 h | hit rate 5.4% among 310,000 | P51450; note: nearly all actives have a fitted effect of over 60% in size
Target sequence (P51450 whole entry, looked up, the tested form may be a part): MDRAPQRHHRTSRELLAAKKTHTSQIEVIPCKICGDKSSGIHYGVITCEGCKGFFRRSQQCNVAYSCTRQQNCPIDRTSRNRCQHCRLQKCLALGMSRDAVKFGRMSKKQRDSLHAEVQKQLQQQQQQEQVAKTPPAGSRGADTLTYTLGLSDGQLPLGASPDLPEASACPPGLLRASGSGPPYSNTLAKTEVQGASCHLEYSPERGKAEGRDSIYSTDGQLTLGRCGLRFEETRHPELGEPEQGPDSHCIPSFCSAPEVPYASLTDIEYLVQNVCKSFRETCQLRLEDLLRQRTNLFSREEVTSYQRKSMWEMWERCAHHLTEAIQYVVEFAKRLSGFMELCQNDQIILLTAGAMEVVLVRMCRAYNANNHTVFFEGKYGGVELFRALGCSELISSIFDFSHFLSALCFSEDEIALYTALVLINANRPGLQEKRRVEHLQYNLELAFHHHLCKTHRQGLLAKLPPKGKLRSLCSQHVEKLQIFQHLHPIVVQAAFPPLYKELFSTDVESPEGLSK
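Luminescence from a UAS-regulated Photinus luciferase reporter in stably transfected Drosophila Schneider cells is measured; decreased signal marks ROR gamma inhibition. Fusion expression is induced by 700 uM copper sulfate for 20 hr.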
Gal4-VP16 FLuc – inhibits Gal4-VP16 luciferase reporter, ROR gamma counter-screen; Drosophila S2 Gal4-VP16 UAS-luciferase, luminescence, 20 h; AID 2546; hit rate 3.5% among 310,000; Potency, µM (top dose mostly 53.6 µM), hits mostly inhibitors;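 note: Gal4-VP16 expression switched on by copper sulfate through the metallothionein promoter; nearly all actives have a fitted effect of over 50% in size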
DT40 TDP1 CPT – growth inhibition of DT40 Tdp1-/-;hTDP1 cells with camptothecin (screen for TDP1 inhibitors); AID 686979; Potency, µM (highest dose often 46.2 µM), most hits filed as inhibitors; chicken DT40 Tdp1-/-;hTDP1 cells + 20 nM CPT, ATP luminescence, 48 h; hit rate 12% among 420,000; note: nearly all actives have a fitted effect of over 55% in size
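Cell growth measured by CellTiter-Glo luminescence after a minimum 48 h, 37 C compound exposure with 20 nM CPT in Tdp1-knockout DT40 cells stably expressing hTDP1, seeded 400/well; qHTS titration format.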
Hits are given with their value; - = inactive; ? = inconclusive; . = not tested or not shown; ! = a repeat was not active; [ ] = another dose, or the depositor's remark. Unless noted, calls come from the whole dose curve; as a rule, active = well fitted curve in the direction sought with a large enough effect; inconclusive = small, poorly fitted or top-dose-only effect, or another doubt; inactive = no such curve, though single readings can be large; an effect the other way counts as inactive or inconclusive.

SMILES	IL-1B inflam inh	TDP1 cell noCPT	LDHA inh	RORgamma inh	Gal4-VP16 FLuc	DT40 TDP1 CPT
CCN(CC)c1ccc(C(=O)NCc2ccc3c(c2)CCN3C(=O)c2ccccc2)cc1	.	23µM	-	.	.	21µM
CCN(CC)c1ccc(NC(=O)c2ccccn2)cc1S(=O)(=O)Nc1ccccc1OC	-	21µM	-	.	.	16µM
COc1ccc(Oc2nc3c(c(=O)n(C)c(=O)n3C)n2C)cc1	-	-	-	-[1.91 µM]	-	?
COCCCNc1ncnc2c1cnn2-c1ccc(F)cc1	.	5.8µM	-	.	.	5.2µM
Cc1cccc(NC(=O)c2nc[nH]c2C(=O)NC2CCN(C(=O)OC(C)(C)C)CC2)c1	-	-	-	.	.	-
Cc1ccc(NC(=S)NCCc2c[nH]c3ccccc23)cc1	-	23.1µM	-	7.94µM	20µM	?
CC(C)Cn1c(N)c(C(=O)COC(=O)C2Cc3ccccc3CN2S(C)(=O)=O)c(=O)n(C)c1=O (stereo not given)	-	5.2µM	-	.	.	6.5µM
CN(CCOc1ccc(Cl)cc1)C(=O)c1cc([N+](=O)[O-])ccc1N1CCOCC1	-	12µM	-	.	.	21µM
CCCCC(=O)N(C)c1c(CC)nc2c(OCC3CCCCC3)cccn12	-	21µM	-	.	.	?
O=C1N[C@H](Cc2ccccc2)COC(=O)[C@@H](Cc2ccc(F)cc2)C/C=C\C[C@H]1CC(=O)N(CCO)Cc1ccccc1	-59	26µM	-	.	.	?
Cc1ccccc1NC(=S)NC(C)CCc1ccccc1 (stereo not given)	-	20.6µM	-	4.47µM	3.55µM	?
CCOc1ccc(NC(=O)Nc2cccc(C(=O)O)c2)cc1	-	?	-	5µM	5µM	-
Cn1c(C(=O)N2CCN(C(=O)C3CCCCC3)CC2)cc2ccccc21	.	.	-	.	.	.
N#CC1=C(N)Oc2n[nH]c(-c3ccccc3)c2C12C(=O)Nc1ccccc12 (stereo not given)	-	-	-	-	-	-
CCOCCOC(=O)COc1ccc2c(=O)c(Oc3ccc(OC)cc3)c(C(F)(F)F)oc2c1	.	.	-	.	.	.
Cc1ccccc1-c1nc(CN2CCC(C(=O)NCCCN3CC(C)CC(C)C3)CC2)c(C)o1 (stereo not given)	-	?	-	-	-	23µM
COc1cccc(NC(=S)NC(=O)/C=C/c2ccc(F)cc2)c1	?	-	-	7.1µM	?	-
CN(C)c1ccc(N=c2cc(-c3ccccc3)cc(-c3ccccc3)s2)cc1	.	.	-	.	.	.
CCC(CC)c1nnc(NC(=O)c2ccc(S(=O)(=O)N3CCc4ccccc4C3)cc2)s1	-	-	-	-	-	-
Cc1ccc(CNC(=O)C2CC(c3ccccc3F)=NO2)cc1 (stereo not given)	-	16.4µM	-	-	-	?
C/C(=N\NC(=S)Nc1ccc(C)cc1)c1ccc([N+](=O)[O-])cc1	.	.	-	.	.	.
CCOC(=O)N1CCC(NS(=O)(=O)c2cc3c(cc2Cl)NC(=O)CO3)CC1	-	23µM	-	?	-[0.365 µM]	18µM
COc1ccccc1NC(=O)c1nn(C)c(=O)c2ccccc12	.	.	-	.	.	.
CCCn1nc(C(=O)N(C)Cc2cccs2)c2ccccc2c1=O	.	.	-	.	.	.
CCOc1ccc(NC(=S)Nc2ccc(OCC)cc2)cc1	-80	-	-	10µM	-	-
SMILES	IL-1B inflam inh	TDP1 cell noCPT	LDHA inh	RORgamma inh	Gal4-VP16 FLuc	DT40 TDP1 CPT
CC(=Nc1ccc(C)cc1C)c1sc2ccccc2c1O	-	18µM	-	-	?	?
Cc1nnc(C)c2c(C)n(-c3ccccc3N)c(C)c12	-	?	-	-	-	21µM
CC1CCCN(C(=O)COc2ccc(NC(=O)c3cccs3)cc2)C1 (stereo not given)	-57	-	-	-	-	-
CC(C)(C)NC(=O)c1ccc2c(c1)CCO2	-	-	-	-	-	-
CCOc1ccc(NC(=O)/C=C/Sc2ccccc2)cc1	.	.	-	.	.	.
CN(CCc1ccc(Cl)c(Cl)c1)C[C@@H](O)COc1ccc(NS(C)(=O)=O)cc1	.	23.7µM	.	-	-	?
CCCOC(=O)c1ccc(Oc2coc3cc(O)ccc3c2=O)cc1	.	.	-	.	.	.
C=CCc1cccc(/C=N/NC(=O)c2ccc3nc[nH]c3c2)c1O	-	5.8µM	-	?	?	9.2µM
CCOC(=O)c1ccc2nc(NC(C)=O)sc2c1	-	?	-	?	-	-
COc1cc(OC)c2c(-c3cccc(-c4ccc(O)cc4)c3)cc(=O)oc2c1	-	16µM	-	-	?	?
Cc1ccc(-c2cn3nc(-c4ccccc4)c(-c4ccccc4)nc3n2)cc1	-74.4	?	-	-	-	?
COC(=O)C(C(=O)OC)C(C[N+](=O)[O-])c1ccc(OC)c(OC)c1 (stereo not given)	-	?	-	-	-	-
Cc1ccc(C(=O)C(C)OC(=O)c2nn(C)c(=O)c3ccccc23)cc1C (stereo not given)	.	.	-	.	.	.
CN(C)CCNc1oc(-c2cccc(Cl)c2)nc1C#N	-	?	-33!	-	-	-
COc1ccccc1NC(=O)COC(=O)/C=C/c1cccs1	-	-	-	.	.	?
CCOC(=O)c1[nH]nc(-c2c(O)cc(C)cc2O)c1-c1csc(C)n1	-	-	-	-	-	-
COc1ccc(NC(=S)NC(=O)/C=C/c2ccccc2)cc1	-	?	-	7.1µM	7.1µM	?
CCCCOc1ccc(CNC(=O)CCCN2C(=O)CSc3c2c(C)nn3-c2ccccc2)cc1	.	13µM	-	.	.	18.4µM
CCNCc1ccc(-c2ccccc2F)o1	.	.	-	.	.	.
Cc1ccc(NC(=O)CSc2nc(N)cc(N)n2)cc1S(=O)(=O)N1CCOCC1	-	-	-	?	-	-
CC(=O)N(c1cccc(C(F)(F)F)c1)c1nc(CSc2nnc(C3CC3)n2C2CC2)cs1	.	.	-	.	.	.
CCn1nc(C(=O)Nc2cccc(S(=O)(=O)N3CCCCCC3)c2)c2ccccc2c1=O	.	.	-	.	.	.
CCCCN(C(=O)c1cc(Cl)nc2ccccc12)c1c(N)n(CC(C)C)c(=O)[nH]c1=O	.	.	-	.	.	.
Cc1ccc(F)cc1-c1nc(NCC2CC2)nc2ccsc12	-	?	-	.	.	?
COc1ccc(CNC(=O)c2ccc3ccccc3n2)cc1	-	?	-	-	-	-
O=C(N/N=C/c1ccccn1)C1CC1	-	-	-	-	-	-
Cc1ccc(-n2c(SCc3ccccc3)nc3c([nH]c4ccccc43)c2=O)cc1	.	-	-	.	.	-
COc1cccc(N2CCN(c3ncc4c(n3)CCN(Cc3ccc(Br)cc3)C4)CC2)c1	.	9.2µM	-	.	.	13µM
O=C(NCCc1c[nH]c2ccccc12)C(=O)c1c[nH]c2ccccc12	-	15µM	-	?	-	?
